PostGolgi yeast – phenotypic screen on post-Golgi transport, primary screen; post-Golgi transport phenotypic cell assay; actives 0.9% (n = 98,000); inhibition, % at 10 µM;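 also: yeast cells grown in 1536-well plates; yeast grown about 18 h at 30C before absorbance read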
CYP2C19 act – human CYP2C19 activators, primary screen, biochemical, luminescence; Cytochrome P450 2C19 (Homo sapiens), P33261; recombinant CYP2C19, luciferin-H EGE luminescence; stronger effect = higher value; 0 = fully inhibited enzyme, 1 = untreated enzyme; activation factor at 5 µM; 96,000 tested, under 10 active;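 active = activation factor of at least 2 at 5 µM in the primary screen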
CYP2C9 inhib – blockers of cytochrome P450 2C9 activity – biochemical, luminescence, ADME assay, primary screen | P11712 | CYP2C9 Supersomes, luciferin-H conversion | inhibition, % at 5 µM | actives 20% (n = 96,000);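 active = blocking of liver enzyme CYP2C9 beyond about 50% at 5 µM, limit read from the data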
Target sequence (P11712 whole entry, looked up): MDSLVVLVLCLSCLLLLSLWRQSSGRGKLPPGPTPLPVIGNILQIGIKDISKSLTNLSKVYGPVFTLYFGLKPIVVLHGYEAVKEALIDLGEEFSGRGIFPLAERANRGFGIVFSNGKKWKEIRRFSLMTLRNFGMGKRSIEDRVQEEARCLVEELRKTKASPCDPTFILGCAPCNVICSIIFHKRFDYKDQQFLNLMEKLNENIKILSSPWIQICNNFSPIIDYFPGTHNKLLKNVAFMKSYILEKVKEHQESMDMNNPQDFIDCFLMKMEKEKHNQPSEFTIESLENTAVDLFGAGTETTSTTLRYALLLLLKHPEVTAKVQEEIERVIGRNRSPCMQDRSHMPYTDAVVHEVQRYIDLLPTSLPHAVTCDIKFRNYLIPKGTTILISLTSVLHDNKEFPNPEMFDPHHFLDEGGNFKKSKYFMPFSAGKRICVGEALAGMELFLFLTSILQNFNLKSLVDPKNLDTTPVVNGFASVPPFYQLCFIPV
PostGolgi ctrl – growth inhibition of yeast control strain, primary screen, counter-screen for post-Golgi transport modulator project | actives 5% (n = 98,000) | efflux-deficient yeast background strain, growth absorbance A615, 16 h | inhibition, % at 10 µM
CYP2C9 activ – human CYP2C9 activators, primary screen, biochemical, luminescence; Cytochrome P450 2C9 (Homo sapiens), P11712; actives 1.4% (n = 96,000); recombinant CYP2C9, luciferin-H conversion; stronger effect = higher value; factor 1 = untreated enzyme, 0 = blocked; activation factor at 5 µM;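 active = activation factor of 2 or more for CYP2C9 at a 5 µM dose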
CYP2C19 inhib – blockers of cytochrome P450 2C19 activity – biochemical, luminescence, ADME assay, primary screen; CYP2C19 Supersomes, luciferin-H EGE luminescence, 30 min; inhibition, % at 5 µM; actives 21% (n = 96,000); AID 778, 2007;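 active = CYP2C19 inhibition above a set limit at 5 µM in the primary screen, cut at about 50% in these data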
Numbers stand for hits; i = inactive; nt = not tested or not shown. Most compounds without a hit are left out; they make up all but 32% or so of the library. Rule as the data show it, unless noted: active = inhibition above about 30%; inactive = the rest.

SMILES	PostGolgi yeast	CYP2C19 act	CYP2C9 inhib	PostGolgi ctrl	CYP2C9 activ	CYP2C19 inhib
CC1(C)Cc2cccc(OCC(=O)Nc3ccccc3N3CCOCC3)c2O1	i	i	56	i	i	91
Cc1nnc(-c2cnn(-c3ccccc3)c2N)n1Cc1ccccc1	i	i	i	i	i	i
Clc1ccc(Nc2ncnc3ccc(Br)cc23)cc1	i	i	i	33	i	i
O=C(Nc1nccs1)c1ccccc1N=Cc1ccccc1	i	i	80	i	i	93
CCOC(=O)N1CCC(NC(=O)C2CCCN(S(=O)(=O)c3cccnc3)C2)CC1 (centres undefined)	i	i	i	i	i	i
CC1(C)Cc2ccccc2-c2nc(-c3ccccc3)oc(=O)c21	i	i	i	i	i	i
Cc1cc(NC(=O)c2cc(C(C)C)on2)no1	i	i	i	i	i	i
COc1ccc(OC)c(N(CC(=O)NCc2cccnc2)S(C)(=O)=O)c1	i	i	i	i	i	71
CC(O)c1n(C)c(Cl)c[n+]1C (centres undefined)	i	i	i	i	i	i
CCCc1[nH]nc2c1C(c1ccc(O)c(OC)c1)C(C#N)=C(N)O2 (centres undefined)	i	i	i	i	i	60.3
COc1ccc(C(=O)N2CCN=C2SCc2cccnc2)c(OC)c1	i	i	62.4	i	i	87.5
CC(=O)NCCn1c(SCC(=O)c2ccc(Cl)cc2)nc2ccccc2c1=O	i	i	i	i	i	i
Cc1ccc(CCNC(=O)C2CCCN(C(=O)c3cc4sccc4n3C)C2)cc1 (centres undefined)	i	i	i	i	i	i
CCCCn1c(=O)c2c(c3ccccc31)OCC(=O)N2	nt	i	i	nt	i	i
Cc1nn(-c2ccccc2)c(C)c1/C=N\N1CCN(c2ccc(Cl)cc2)CC1	65.5	i	i	47.4	i	i
CCOC(=O)N1CCN(CC(O)COC2CC(C)CC(C)(C)C2)CC1 (centres undefined)	i	i	i	i	i	i
Cc1c(Cl)cccc1NC(=O)c1ccc(-n2ccnc2)nc1	i	i	98	34	i	99
Cc1nn(Cc2ccccc2)c(C)c1CCC(=O)O	i	i	i	i	i	i
CCOC(=O)C1=C(C)NC(=O)NC1c1cccnc1 (centres undefined)	i	i	i	i	i	i
CC(C)Oc1ccc(CNC(=S)N/N=C/c2ccc([N+](=O)[O-])cc2)cc1	i	i	i	i	i	i
COc1ccc(NC(=O)NCc2cccn2C)c(OC)c1	i	i	i	i	i	62.4
O=C1COc2ccc(C(=O)c3ccccc3C(=O)NCc3ccccc3)cc2N1	i	i	i	i	i	75
O=C(Nc1ccc(Cc2ccncc2)cc1)C1CC1	i	i	89	i	i	84
N#Cc1cn(CC(=O)NCc2cccnc2)c2ccccc12	i	i	63	i	i	80
Cc1cc2c(cc1C)NC1(C(=O)Nc3ccccc31)C1=C(CC(C)(C)CC1=O)N2 (centres undefined)	i	i	i	i	i	i
SMILES	PostGolgi yeast	CYP2C19 act	CYP2C9 inhib	PostGolgi ctrl	CYP2C9 activ	CYP2C19 inhib
Cc1onc(-c2ccccc2Cl)c1C(=O)Nc1ccc2c(c1)OCO2	i	i	52.6	i	i	70.8
Cc1cccc(NCc2nc3ccccc3n2Cc2ccccc2)c1	54.4	i	96.0	66.2	i	95.8
c1ccc(N=P(N2CCOCC2)(N2CCOCC2)N2CCOCC2)cc1	i	i	i	i	i	i
CCC(=O)N1c2ccccc2NC2=C(C(=O)CCC2)C1c1ccc(N(C)C)cc1 (centres undefined)	i	i	i	i	i	i
CCN(CC)S(=O)(=O)c1ccc(OC)c(NC(=O)CSc2ccccc2)c1	i	i	89	i	i	i
Cc1c(S(=O)(=O)Nc2ccc3c(c2)OCCO3)c(=O)n(C)c(=O)n1C	i	i	i	i	i	i
CC(=O)N1CCC2(CC1)C(C#N)=C(N)Oc1n[nH]c(CSc3ccc(C)cc3)c12	i	i	53	i	i	i
CS(=O)(=O)NCCCNc1c(Cl)cccc1[N+](=O)[O-]	i	i	i	i	i	i

Source: PubChem (several laboratories)
